Consider 39 compounds from the supplement of paper PMC8371130.

Where a name gives a salt, the structure may show the parent alone.

The test system of the first test is HL-1. The test is described as follows: relative cell viability (CellTiter-Glo) vs DMSO control (% of DMSO control); higher = more viable cells. To be noted: oxygen condition: hypoxia 48 h (1% O2) + reoxygenation 24 h; 5000 nM. The method, boiled down:
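Plating of HL-1 mouse atrial cardiomyocytes at 1000 cells per well in 384-well plates was done together with compounds at 40, 200, 1000 or 5000 nM in 0.01% DMSO. A day later the cells faced 48 h of 1% O2 and then 24 h of reoxygenation, or matching normoxia. Viability was measured via CellTiter-Glo luminescence and set relative to vehicle-treated control cells.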
As for `Nc1c2c(nc3ccccc13)CCCC2` [Tacrine HCl], the relative cell viability was 20.3. Still for that read-out and setting: to `O=P(O)(O)C(O)(Cn1ccnc1)P(=O)(O)O` [Zoledronic Acid] belongs 111; to `O=C(c1ccc(OCCN2CCCCC2)cc1)c1c(-c2ccc(O)cc2)sc2cc(O)ccc12` [Evista], 54; to `CCCN(CCC)S(=O)(=O)c1ccc(C(=O)O)cc1` [Probenecid], 110. In the case of `CS(=O)(=O)c1ccc(C2=C(c3ccccc3)C(=O)OC2)cc1` [Rofecoxib], the relative cell viability amounted to 107. On the same count and under the same terms, next, `CN(C)c1nc(N(C)C)nc(N(C)C)n1` [Altretamine]: 109. Still for that read-out and setting: next, `Cc1cccc(C)c1OCC(C)N` (stereo not given) [Mexiletine HCl]: 121. Same read-out and setting: to `CCNC(=O)CCC/C=C\C[C@@H]1[C@@H](/C=C/[C@@H](O)CCc2ccccc2)[C@H](O)C[C@@H]1O` [Bimatoprost] belongs 105; to `C[C@]12CC[C@@H]3c4ccc(O)cc4C[C@@H](CCCCCCCCC[S+]([O-])CCCC(F)(F)C(F)(F)F)[C@H]3[C@@H]1CC[C@@H]2O` (stereo not given in full) [Fulvestrant], 122.

For `CCc1c2c(nc3ccc(OC(=O)N4CCC(N5CCCCC5)CC4)cc13)-c1cc3c(c(=O)n1C2)COC(=O)[C@]3(O)CC` [Irinotecan HCl Trihydrate], the relative cell viability was 40.2. The same measure, in the same setting: next, `Cc1cn(-c2cc(NC(=O)c3ccc(C)c(Nc4nccc(-c5cccnc5)n4)c3)cc(C(F)(F)F)c2)cn1` [Nilotinib]: 111.

Staying with this test, now noted: oxygen condition: normoxia 72 h; 40 nM.
`CCOc1nc2cccc(C(=O)OC(C)OC(=O)OC3CCCCC3)c2n1Cc1ccc(-c2ccccc2-c2nn[nH]n2)cc1` (stereo not given) [Candesartan cilexetil] returned a relative cell viability of 98. `Nc1cc(N2CCCCC2)nc(N)[n+]1[O-]` [Minoxidil] returned a relative cell viability of 114.

Consider `Cc1ccc(NC(=O)c2ccc(CN3CCN(C)CC3)cc2)cc1Nc1nccc(-c2cccnc2)n1` [Imatinib Mesylate], for which the relative cell viability stood at 122. Same read-out and setting: next, `OCCN(CCO)c1nc(N2CCCCC2)c2nc(N(CCO)CCO)nc(N3CCCCC3)c2n1` [Dipyridamole]: 108; `Nc1ccn([C@@H]2O[C@H](CO)[C@@H](O)C2(F)F)c(=O)n1` [Gemcitabine HCl]: 3.77.

With `CCCCCCNC(=O)n1cc(F)c(=O)[nH]c1=O` [Carmofur], the relative cell viability was 99.2. The same measure, in the same setting: to `CC(S)C(=O)NCC(=O)O` (stereo not given) [Tiopronin] belongs 99.2; to `COc1cc(C(C)=O)ccc1OCCCN1CCC(c2noc3cc(F)ccc23)CC1` [Iloperidone], 99.6. On the same count and under the same terms, to `CCN1CCC[C@H]1CNC(=O)c1cc(S(N)(=O)=O)ccc1OC` [Levosulpiride] belongs 107; to `NS(=O)(=O)Cc1noc2ccccc12` [Zonisamide], 108; to `Cc1nc2n(c(=O)c1CCN1CCC(c3noc4cc(F)ccc34)CC1)CCCC2` [Risperidone], 104. On the same count and under the same terms, to `Cc1c(OCC(F)(F)F)ccnc1C[S@@+]([O-])c1nc2ccccc2[nH]1` [Dexlansoprazole] belongs 101; to `Cc1cc(N)c2ccccc2[n+]1CCCCCCCCCC[n+]1c(C)cc(N)c2ccccc21` [Dequalinium chloride], 93.3; to `COc1cc2c(cc1OC)CC(=O)N(CCCN(C)C[C@H]1Cc3cc(OC)c(OC)cc31)CC2` [Ivabradine HCl], 105. For the compound `CC(C)(Sc1cc(C(C)(C)C)c(O)c(C(C)(C)C)c1)Sc1cc(C(C)(C)C)c(O)c(C(C)(C)C)c1` [Probucol], the relative cell viability was determined as 106.

`COc1cc([C@@H]2c3cc4c(cc3[C@@H](O[C@@H]3O[C@@H]5CO[C@@H](C)O[C@H]5[C@H](O)[C@H]3O)[C@H]3COC(=O)[C@H]23)OCO4)cc(OC)c1O` [Etoposide]: the relative cell viability turned out to be 91.3. The compound `Cc1ccc(C(=O)c2cc(O)c(O)c([N+](=O)[O-])c2)cc1` [Tolcapone] returned a relative cell viability of 98.4. Compound `CC[C@]1(O)C[C@@H]2CN(CCc3c([nH]c4ccccc34)[C@@](C(=O)OC)(c3cc4c(cc3OC)N(C)[C@H]3[C@@](O)(C(=O)OC)[C@H](OC(C)=O)[C@]5(CC)C=CCN6CC[C@]43[C@@H]65)C2)C1` [Vinblastine] had a relative cell viability of 28. Regarding `CN1CCC(=C2c3ccccc3CC(=O)c3sccc32)CC1` [Ketotifen fumarate], the relative cell viability stood at 99.8.

In turn, `CN(C)CC/C=C1/c2ccccc2COc2ccc(CC(=O)O)cc21` [Olopatadine hydrochloride] registered a relative cell viability of 89.6. Still for that read-out and setting: next, `CCC[C@@H]1C[C@@H](C(=O)N[C@@H]([C@H]2O[C@H](SC)[C@H](O)[C@@H](O)[C@H]2O)[C@@H](C)O)N(C)C1` [Lincomycin hydrochloride]: 99; `CO[C@H]1C[C@@H]2CC[C@@H](C)[C@@](O)(O2)C(=O)C(=O)N2CCCC[C@H]2C(=O)O[C@H]([C@H](C)C[C@@H]2CC[C@@H](OC(=O)C(C)(CO)CO)[C@H](OC)C2)CC(=O)[C@H](C)/C=C(\C)[C@@H](O)[C@@H](OC)C(=O)[C@H](C)C[C@H](C)/C=C/C=C/C=C/1C` [Temsirolimus]: 60.2; `Cc1[nH]c(=O)c(C#N)cc1-c1ccncc1` [Milrinone]: 99.8. The same measure, in the same setting: next, `C=CC[N+]1([C@H]2C[C@H]3[C@@H]4CC[C@H]5C[C@H](O)[C@@H](N6CCOCC6)C[C@]5(C)[C@H]4CC[C@]3(C)[C@H]2OC(C)=O)CCCC1` [Rocuronium bromide]: 104; `CCOc1ccc2ccccc2c1C(=O)N[C@@H]1C(=O)N2[C@@H]1SC(C)(C)[C@@H]2C(=O)O` [nafcillin sodium monohydrate]: 99.1; `CCOC(=O)[C@H](CCc1ccccc1)N[C@@H](C)C(=O)N1CCC[C@H]1C(=O)O` [Enalapril maleate]: 98.5. Still for that read-out and setting: next, `COc1cccc2c1C(=O)c1c(O)c3c(c(O)c1C2=O)C[C@@](O)(C(=O)CO)C[C@@H]3O[C@H]1C[C@H](N)[C@@H](O)[C@H](C)O1` [Epirubicin Hydrochloride]: 93.5. Compound `CC1=C(/C=C/C(C)=C/C=C/C(C)=C\C(=O)O)C(C)(C)CCC1` [Isotretinoin] displayed a relative cell viability of 116. The same measure, in the same setting: next, `Nc1c2c(nc3ccccc13)CCCC2` [Tacrine HCl]: 94.1; `O=P(O)(O)C(O)(Cn1ccnc1)P(=O)(O)O` [Zoledronic Acid]: 104. Regarding `O=C(c1ccc(OCCN2CCCCC2)cc1)c1c(-c2ccc(O)cc2)sc2cc(O)ccc12` [Evista], the relative cell viability amounted to 112.

Compound `CCCN(CCC)S(=O)(=O)c1ccc(C(=O)O)cc1` [Probenecid] gave a relative cell viability of 101. The same measure, in the same setting: to `CS(=O)(=O)c1ccc(C2=C(c3ccccc3)C(=O)OC2)cc1` [Rofecoxib] belongs 105; to `CN(C)c1nc(N(C)C)nc(N(C)C)n1` [Altretamine], 115.

`Cc1cccc(C)c1OCC(C)N` (stereo not given) [Mexiletine HCl]: the relative cell viability was determined as 103. Still for that read-out and setting: next, `CCNC(=O)CCC/C=C\C[C@@H]1[C@@H](/C=C/[C@@H](O)CCc2ccccc2)[C@H](O)C[C@@H]1O` [Bimatoprost]: 104. Still for that read-out and setting: to `C[C@]12CC[C@@H]3c4ccc(O)cc4C[C@@H](CCCCCCCCC[S+]([O-])CCCC(F)(F)C(F)(F)F)[C@H]3[C@@H]1CC[C@@H]2O` (stereo not given in full) [Fulvestrant] belongs 111; to `CCc1c2c(nc3ccc(OC(=O)N4CCC(N5CCCCC5)CC4)cc13)-c1cc3c(c(=O)n1C2)COC(=O)[C@]3(O)CC` [Irinotecan HCl Trihydrate], 99. On the same count and under the same terms, next, `Cc1cn(-c2cc(NC(=O)c3ccc(C)c(Nc4nccc(-c5cccnc5)n4)c3)cc(C(F)(F)F)c2)cn1` [Nilotinib]: 105.
